“And” between values parts separate entries of the source, which are not always exact repeats. Equal values may be shown once. The source made the active and inactive calls. Unless noted, calls follow the shape of the dose curve; as a rule, active = well fitted curve in the direction sought with a large enough effect in the repeat runs; inconclusive = weak or mixed curves; inactive = no such curve, though single readings can be large; an effect the other way counts as inactive or inconclusive.

The nature of assay [1]: qHTS assay to identify small molecule antagonists of the glucocorticoid receptor (GR) signaling pathway - cell viability counter screen (AID 720693). Also: nearly all actives have a fitted effect of over 55% in size. Also: potency is read from the fitted curve at half-maximal effect. A general note: Quantitative high-throughput screening tests each substance at several concentrations.
Assay [2] can be described thus: qHTS assay for identifying genotoxic compounds that show differential cytotoxicity against isogenic chicken DT40 cell lines with known DNA damage response pathways - wild type cell line (AID 743012). Also: nearly all actives have a fitted effect of over 60% in size. Also: potency is read from the fitted curve at half-maximal effect. The method in brief: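 Cytotoxicity in repair-proficient parental chicken DT40 cells serves as the comparator for Rad54/Ku70- and Rev3-deficient lines. Cells were exposed to compounds for 40 h at 37 C/5% CO2, and ATP-based luminescence (CellTiter-Glo) measured viability.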

Assay [3] in a line: qHTS assay for identifying genotoxic compounds that show differential cytotoxicity against isogenic chicken DT40 cell lines with known DNA damage response pathways - Rev3 mutant cell line (AID 743014). Also: nearly all actives have a fitted effect of over 55% in size. Also: potency is read from the fitted curve at half-maximal effect.
Assay [4] is described as follows: qHTS assay for identifying genotoxic compounds that show differential cytotoxicity against isogenic chicken DT40 cell lines with known DNA damage response pathways - Rad54/Ku70 mutant cell line (AID 743015). Also: nearly all actives have a fitted effect of over 60% in size. Also: potency is read from the fitted curve at half-maximal effect.
Assay [5] is described as follows: qHTS assay to identify small molecule antagonists of the androgen receptor (AR) signaling pathway - cell viability counter screen (AID 743033; also: nearly all actives have a fitted effect of over 45% in size; also: potency is read from the fitted curve at half-maximal effect).
Assay [6] is described as follows: qHTS assay to identify small molecule antagonists of the thyroid receptor (TR) signaling pathway - cell viability counter screen (AID 743064). Also: nearly all actives have a fitted effect of over 50% in size. Also: potency is read from the fitted curve at half-maximal effect. Summed up: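 Fluorescence from CellTiter-Fluor, added after 23.5 h exposure at 37 °C, reported viability of GH3.TRE-Luc cells co-treated with compound and 1 nM T3. Measured in the same wells as the luciferase TR readout.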

A short description of assay [7]: qHTS assay to identify small molecule antagonists of the thyroid receptor (TR) signaling pathway (AID 743065). Also: nearly all actives have a fitted effect of over 55% in size. Also: potency is read from the fitted curve at half-maximal effect. The method in brief:
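GH3.TRE-Luc rat pituitary cells carrying two TR response elements driving luciferase were plated for 4 h, given compound plus 1 nM T3 (final), and incubated 23.5 h at 37 C. ONE-Glo luminescence measured reporter inhibition; CellTiter-Fluor fluorescence tracked cytotoxicity.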

The test system of assay [8] is thyroid hormone receptor (rat, GH3 cells). Kind of assay: qHTS assay to identify small molecule agonists of the thyroid receptor (TR) signaling pathway (AID 743066; calls by dose curve).
Assay [9] has as its target Estrogen receptor (Homo sapiens) (UniProt P03372). Kind of assay: qHTS assay to identify small molecule antagonists of the estrogen receptor alpha (ER-alpha) signaling pathway (AID 743069; active = well fitted curve in the direction sought with a large enough effect in the signal ratio in the repeat runs, not every such curve was filed as active; inconclusive = weak or mixed curves, or effect the other way; inactive = no such curve, though single readings can be large or run the other way; the % refers to the signal ratio; also: potency is read from the fitted curve at half-maximal effect). Summed up:
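Screening used a UAS-driven beta-lactamase reporter integrated into HEK293 cells expressing ER-alpha, stimulated with 17beta-estradiol alongside test compounds over 18 hr at 37C; signal came from LiveBLAzer B/G FRET fluorescence.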

The nature of assay [10]: qHTS assay to identify small molecule antagonists of the estrogen receptor alpha (ER-alpha) signaling pathway - cell viability counter screen (AID 743074; calls by dose curve; also: nearly all actives have a fitted effect of over 45% in size; also: potency is read from the fitted curve at half-maximal effect).
The target in assay [11] is Estrogen receptor (Homo sapiens) (UniProt P03372). Kind of assay: qHTS assay to identify small molecule agonists of the estrogen receptor alpha (ER-alpha) signaling pathway (AID 743075; calls by dose curve).
A short description of assay [12]: qHTS assay to identify small molecule antagonists of the estrogen receptor alpha (ER-alpha) signaling pathway using the BG1 cell line (AID 743080; calls by dose curve;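 also: BG1 cells stimulated with 17beta-estradiol alongside compound; nearly all actives have a fitted effect of over 25% in size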; also: potency is read from the fitted curve at half-maximal effect). Summed up:
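BG1-Luc-4E2 cells (endogenous full-length ER-alpha, stable 4×ERE-luciferase) were starved 5 days in phenol-red-free medium with 10% charcoal-stripped FBS, plated 24 h, then given compound plus 17beta-estradiol for 21.5 h at 37 C; ONE-Glo luminescence read after 30 min.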

Assay [13] can be described thus: qHTS assay to identify small molecule antagonists of the estrogen receptor alpha (ER-alpha) signaling pathway using the BG1 cell line - cell viability counter screen (AID 743081).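 Also: compound given together with 17beta-estradiol as the ER stimulus; nearly all actives have a fitted effect of over 45% in size.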 Also: potency is read from the fitted curve at half-maximal effect.
The target in assay [14] is Aromatase (Homo sapiens) (UniProt P11511). Kind of assay: qHTS assay to identify aromatase inhibitors (AID 743083). Also: nearly all actives have a fitted effect of over 55% in size. Also: potency is read from the fitted curve at half-maximal effect.
Assay [15] in a line: qHTS assay to identify small molecule antagonists of the androgen receptor (AR) signaling pathway using the MDA cell line - cell viability counter screen (AID 743041; also: nearly all actives have a fitted effect of over 45% in size; also: potency is read from the fitted curve at half-maximal effect). The method in brief: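 qHTS viability read-out; MDA-kb2 AR-luc; R1881-stimulated; 16 h exposure at 37C, 0% CO2; CellTiter-Fluor, 30 min; fluorescence intensity.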
For assay [16], the target named is Estrogen receptor (Homo sapiens) (UniProt P03372). Kind of assay: qHTS assay to identify small molecule agonists of the estrogen receptor alpha (ER-alpha) signaling pathway using the BG1 cell line (AID 743079). Also: nearly all actives have a fitted effect of over 20% in size.

Chain of Estrogen receptor (Homo sapiens) (P03372 whole entry, looked up): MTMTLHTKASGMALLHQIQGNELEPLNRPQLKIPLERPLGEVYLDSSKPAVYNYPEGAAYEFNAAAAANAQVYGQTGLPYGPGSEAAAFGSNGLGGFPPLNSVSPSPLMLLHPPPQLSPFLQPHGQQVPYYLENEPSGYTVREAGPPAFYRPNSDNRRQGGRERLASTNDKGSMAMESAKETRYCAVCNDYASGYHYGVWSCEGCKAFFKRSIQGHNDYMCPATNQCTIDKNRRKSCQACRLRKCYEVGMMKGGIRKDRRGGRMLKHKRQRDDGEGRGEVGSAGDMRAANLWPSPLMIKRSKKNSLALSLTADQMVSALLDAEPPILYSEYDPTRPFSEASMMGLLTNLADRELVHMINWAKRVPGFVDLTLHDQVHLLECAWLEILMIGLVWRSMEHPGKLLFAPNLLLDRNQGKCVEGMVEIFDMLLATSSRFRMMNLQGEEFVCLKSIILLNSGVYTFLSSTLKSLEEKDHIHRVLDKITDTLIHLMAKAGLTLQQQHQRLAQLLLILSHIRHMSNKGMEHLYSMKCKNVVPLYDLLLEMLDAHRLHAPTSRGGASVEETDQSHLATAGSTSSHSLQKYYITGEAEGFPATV
Chain of Aromatase (Homo sapiens) (P11511 whole entry, looked up): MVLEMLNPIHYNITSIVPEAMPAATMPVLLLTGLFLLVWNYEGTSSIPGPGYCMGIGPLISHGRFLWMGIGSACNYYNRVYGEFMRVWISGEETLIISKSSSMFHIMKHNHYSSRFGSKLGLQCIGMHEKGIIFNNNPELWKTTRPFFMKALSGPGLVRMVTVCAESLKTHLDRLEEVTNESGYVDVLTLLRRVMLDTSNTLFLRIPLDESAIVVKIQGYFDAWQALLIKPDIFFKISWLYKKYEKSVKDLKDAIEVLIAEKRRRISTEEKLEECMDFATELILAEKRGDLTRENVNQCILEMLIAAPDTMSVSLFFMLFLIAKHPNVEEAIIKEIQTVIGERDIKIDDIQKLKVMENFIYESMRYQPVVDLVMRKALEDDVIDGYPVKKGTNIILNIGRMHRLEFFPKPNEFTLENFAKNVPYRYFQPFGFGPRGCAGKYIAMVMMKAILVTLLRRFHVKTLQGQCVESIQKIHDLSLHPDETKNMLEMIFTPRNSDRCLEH

In the case of `ClC(Cl)=C(c1ccc(Cl)cc1)c1ccc(Cl)cc1`, the Potency entry in assay [1], in [2], in assay [3], in assay [4], in assay [5] and in assay [9] was “inactive” each time. The Potency result in assay [10], in assay [11], in assay [12], in assay [13] and in assay [14] was “inactive” throughout. For the same compound, the Potency was 62.6 µM (active) and 30.6 µM (active) in assay [6]; 55.8 µM (active) and 30.6 µM (active) in [7]. Moreover, in assay [8], the compound was called inactive.

As to `CCOCn1c(-c2ccc(Cl)cc2)c(C#N)c(Br)c1C(F)(F)F`, the Potency in assay [1] was 3.47 µM (active); in assay [2], 1.93 µM (active); in assay [3], 2.17 µM (active); in assay [4] it was 1.54 µM (active); in assay [5], 0.871 µM (active); in assay [15], 3.86 µM (active). The Potency in assay [6] is 6.11 µM (active); in [7] it was 1.37 µM (active); in [14] it was 9.69 µM (active).

Turning to `CCCN(CC)CC1COC2(CCC(C(C)(C)C)CC2)O1` (stereo not drawn), the Potency entry in [1], in assay [5], in assay [9], in assay [10], in assay [11] and in assay [16] was “inactive” in each case. Besides, the Potency entry in assay [12], in assay [13] and in assay [14] was “inactive” in each case. Moreover, the Potency was 5.45 µM (active) in assay [2], 0.686 µM (active) in assay [3] and 1.22 µM (active) in assay [4]. In assay [8], the compound was classed as inactive.

As for `O=c1[nH]c2ccccc2n1CCCN1CCC(n2c(=O)[nH]c3cc(Cl)ccc32)CC1`, the Potency result in assay [1], in assay [5], in assay [15], in [13] and in [14] was “inactive” in each case. For the same compound, the values for the Potency in [2], in assay [4] and in assay [7] were 26.6 µM (active), 23.7 µM (active) and 26.6 µM (active), respectively.

`C=CCC1=C(C)C(OC(=O)C2C(C=C(C)C)C2(C)C)CC1=O` (stereo not drawn): the Potency was 46.3 µM (active) in assay [1]; 10.3 µM (active) in [2]; 16.8 µM (active) in [3]; 18.7 µM (active) in [4]; 49.3 µM (active) in assay [6]; 25.8 µM (active) in assay [7]. For the same compound, the Potency in assay [9] was 58.3 µM [fluorescent] (active); in [10], 46.3 µM (active); in assay [12], 36.4 µM (active); in assay [14] it was 47.2 µM (active). Besides, in assay [8], the compound was classed as inactive. The Potency entry in assay [11] is “inactive”.

`CC1(C)[C@H](C(=O)O[C@H](C#N)c2cccc(Oc3ccccc3)c2)[C@@H]1/C=C(\Cl)C(F)(F)F`: the Potency entry in [1], in assay [6], in assay [10], in assay [13] and in assay [14] was “inactive” throughout. In addition, the figures for the Potency in assay [2], in assay [3] and in assay [4] were 50.5 µM (active), 50.5 µM (active) and 40.1 µM (active), respectively. For the same compound, the call in assay [8] was inactive.

`CN(C)c1ccc(N=Nc2ccccc2)cc1`: the Potency result in [1], in assay [2], in assay [3], in [15], in [6] and in [10] was “inactive” each time. In addition, in [8], the call was inactive. The Potency in assay [13] was 61.2 µM (active).

Turning to `CC(C)(C)c1ccc(CSc2cnn(C(C)(C)C)c(=O)c2Cl)cc1`, the Potency entry in [1] was “inactive”. Besides, the Potency in [2] is 0.0097 µM (active); in assay [3] it was 0.0193 µM (active); in assay [4], 0.0109 µM (active); in assay [15], 0.0306 µM (active); in [6], 54.5 µM (active); in [9] it was 0.0055 µM [inconclusive] (active). The results for the Potency in assay [12], in assay [13] and in [14] were 0.0109 µM (active), 27.3 µM (active) and 61.1 µM (active), respectively.

As to `O=[N+]([O-])O.O=[N+]([O-])O.[Cd]`, the Potency entry in assay [1], in [15], in assay [10] and in assay [14] was “inactive” throughout. Also, the Potency was 43.3 µM (active) in [2], 27.3 µM (active) in [3] and 61.1 µM (active) in assay [4].

As to `Clc1ccc(CSC(Cn2ccnc2)c2ccc(Cl)cc2Cl)cc1` (stereo not drawn), the Potency entry in assay [1], in [10], in assay [12] and in [13] was “inactive” each time. For the same compound, the Potency in [2] was 10.1 µM (active); in [3], 11.4 µM (active); in assay [4], 12.7 µM (active); in assay [14] it was 2.85 µM (active). In assay [8], the call was inactive.

As for `CC(C)CCCCCOC(=O)c1ccccc1C(=O)OCCCCCC(C)C`, the Potency result in assay [1], in assay [2], in assay [4], in assay [5], in assay [15] and in assay [7] was “inactive” throughout. For the same compound, the Potency entry in [9], in assay [10], in assay [11], in assay [16], in assay [12] and in assay [13] was “inactive” in each case. In assay [14], the Potency entry was “inactive”. Also, the compound was classed as inactive in [8].

For `Clc1ccc(CCC(Cn2ccnc2)Sc2c(Cl)cccc2Cl)cc1` (stereo not drawn), the Potency result in assay [1], in [5], in [15], in assay [6], in assay [10] and in [12] was “inactive” each time. Also, the Potency result in [13] was “inactive”. In addition, the Potency in assay [2] and in [14] was 12.7 µM (active) throughout. Further, the result in [8] was inactive.

The values above are taken from PubChem BioAssay (Tox21).
